Reference: PubChem BioAssay AID1135 (Sanford-Burnham Center for Chemical Genomics, 2008)
The whole screen tested about 200,000 compounds, of which about 65 (0.03%) were called active.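 Rule for the calls: active = over 50% inhibition of tissue-nonspecific alkaline phosphatase at 20 µM in the single-dose screen; inactive = the rest.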 Many of the other results were omitted from the sample, so actives are more common in it than they were.

What follows are molecules tested against Alkaline phosphatase, tissue-nonspecific isozyme (Homo sapiens) (UniProt P05186) (assay: blockers of alkaline phosphatase TNAP activity – biochemical, luminescent, high phosphate acceptor level, uHTS, primary screen (AID 1135;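 note: plate controls were DMSO wells for no effect and EDTA-quenched wells as full inhibition for full effect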)). Conditions: purified TNAP, CDP-star luminescence, 1 M DEA; at 20 µM; hits give high values.
Sequence of Alkaline phosphatase, tissue-nonspecific isozyme (Homo sapiens) (P05186 whole entry, looked up): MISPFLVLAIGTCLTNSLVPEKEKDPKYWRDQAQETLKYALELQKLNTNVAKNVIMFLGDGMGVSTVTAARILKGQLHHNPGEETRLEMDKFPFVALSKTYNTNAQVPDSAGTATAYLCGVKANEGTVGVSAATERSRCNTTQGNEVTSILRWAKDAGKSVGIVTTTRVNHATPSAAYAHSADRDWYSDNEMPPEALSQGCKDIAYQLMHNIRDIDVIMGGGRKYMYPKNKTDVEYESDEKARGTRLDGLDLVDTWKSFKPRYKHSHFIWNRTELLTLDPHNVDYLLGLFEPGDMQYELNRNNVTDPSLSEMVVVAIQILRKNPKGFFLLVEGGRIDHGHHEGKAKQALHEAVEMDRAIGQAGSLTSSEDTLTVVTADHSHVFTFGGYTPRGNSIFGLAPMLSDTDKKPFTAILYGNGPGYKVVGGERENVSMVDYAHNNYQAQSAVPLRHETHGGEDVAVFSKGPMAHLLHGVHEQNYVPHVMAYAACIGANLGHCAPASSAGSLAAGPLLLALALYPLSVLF

inhibition, inactive:
Cc1nnc(SC(C(=O)Nc2cc(Cl)cc(Cl)c2)c2ccccc2)[nH]c1=O (stereo unspecified) 2.4%
CCOC(=O)c1[nH]ncc1CN1CCCC(C(=O)c2ccc(OC)cc2C)C1 (stereo unspecified) -5.9%
CCCn1nc(C(=O)Nc2ccc3nc(C)sc3c2)c2ccccc2c1=O 0%
S=C(NCC1CCCO1)N1CCN(c2ccc(Cl)c(Cl)c2)CC1 (stereo unspecified) -1.7%
CC(=O)Nc1ccc(Nc2c3ccccc3nc3ccccc23)cc1 2.2%
O=C(NCCN1C(=O)S/C(=C\c2cccnc2)C1=O)c1cccc(OC(F)F)c1 -0.3%
CSCCC(NC(=O)c1cc([N+](=O)[O-])cc([N+](=O)[O-])c1)c1nc2ccccc2[nH]1 (stereo unspecified) -6.8%
Cc1ccc([N+](=O)[O-])c(OCCCNCC(C)O)c1 (stereo unspecified) -0.7%
Cc1cc(-c2n[nH]c(=S)n2-c2ccc(C)c(C)c2)no1 -3%
CC(=O)Nc1ccc(NC(=O)C(C)OC(=O)c2ccccc2C(=O)c2ccc(Cl)c([N+](=O)[O-])c2)cc1 (stereo unspecified) 0.3%
O=C(C(=O)N1CCc2ccccc2C1)c1c[nH]c2ccccc12 40.6%
CCOc1ccc(NS(=O)(=O)c2cc(C)c(C)cc2C)cc1 -1.7%
CCN(C(=O)CSc1nc2ccccc2n1CC)C1CCS(=O)(=O)C1 (stereo unspecified) -1.3%
O=C(O)c1ccccc1-c1ccccc1C(=O)NCc1cccnc1 3.5%
O=C(NCc1ccncc1)NC12CC3CC(CC(C3)C1)C2 2.3%
Cc1cc(C(=O)COC(=O)CNC(=O)c2ccc(F)cc2)c(C)n1Cc1ccco1 1.3%
COc1cc(C(=O)Nc2cc(C(F)(F)F)ccc2-n2cncn2)cc(OC)c1OC -1.7%
C#CCCCc1nc2ccccc2c(=O)n1N -3.7%
CCNS(=O)(=O)c1ccc(NC(=O)c2cncc(Br)c2)cc1 -1%
CC(C)OC(=O)Cn1nc(C(F)(F)F)c2c1CCCC2 -1.6%
O=C(Nc1ccc(N2CCOCC2)cc1)c1ccc(-c2ccccc2[N+](=O)[O-])o1 0.3%
COc1ccccc1Oc1ccc(N/C=C2/CCCC2=O)cc1 -1.1%
Cc1ccccc1C1=NC(C(F)(F)F)(C(F)(F)F)c2c(n(-c3ccc(F)cc3)c(=O)[nH]c2=O)N1 -3.5%
Nc1nnnn1CC(=O)N/N=C/c1ccc(-c2cccc(Cl)c2)o1 -2.3%
CCn1c(C(C)NC(=O)c2ccc(C)cc2)n[nH]c1=S (stereo unspecified) -0.4%
C/C(=N\N=C(N)N)c1ccc(Cl)cc1 -5.8%
